The results in this text go back to PubChem BioAssay (NCI).

SMILES strings stand for the structures. This is part of a sample that, as a whole, favours compounds with a hit. Of some 83,000 tested, about 20% had one in any assay.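 Growth was measured after 48 h exposure to one concentration of compound in 96-well plates. Values under 10 count as active.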 Unmarked numbers belong to inactive results. Calls of active or inactive are those of the source.

Some test systems named below: NCI-H23 lung; NCI-H226 lung; NCI-H322M lung; HOP-62 NSCLC; NCI-H460 lung; HOP-92 NSCLC; NCI-H522 lung; A549/ATCC NSCLC; 786-0 renal; COLO 205 colon.
Experiment in all cases: NCI-60 one-dose screen, 48 h (100 = growth as untreated, 0 = no growth, -100 = all killed)
Holding throughout (details): 10 µM unless noted

With `Cc1cnc([C@]23CC[C@@H](C)[C@H](C)[C@H]2C2=CC[C@@H]4[C@@]5(C)Cc6c([nH]c7ccccc67)C(C)(C)[C@@H]5CC[C@@]4(C)[C@]2(C)CC3)o1`, the growth in the assay with NCI-H23 lung is 27.8% [100 µM]; in the assay with NCI-H226 lung, 59.2% [100 µM]; in the assay on NCI-H322M lung, 37% [100 µM]; with HOP-62 NSCLC it was 43.8% [100 µM]; in the assay on NCI-H460 lung it was 16.7% [100 µM]; in the assay with HOP-92 NSCLC, 30.5% [100 µM]. Besides, the growth is 79.5% [100 µM] with NCI-H522 lung, 28.8% [100 µM] in the assay with A549/ATCC NSCLC, 27% [100 µM] in the assay with 786-0 renal and 43% [100 µM] in the assay on COLO 205 colon.

`CC(C)c1ccc(/C=N/N=C(N)N)cc1`: the growth was 80.7% with NCI-H23 lung; 93.2% in the assay with NCI-H226 lung; 106% in the assay with NCI-H322M lung; 84.3% in the assay with HOP-62 NSCLC; 91.1% in the assay on NCI-H460 lung; 24.1% in the assay with HOP-92 NSCLC. Besides, the growth in the assay on NCI-H522 lung is 66.7%; in the assay with A549/ATCC NSCLC, 88.8%; with 786-0 renal, 93.4%; in the assay on COLO 205 colon, 59.8%.

With `Nc1ccc(Cl)c([N+](=O)[O-])c1`, the growth in the assay on NCI-H23 lung is 111%; with NCI-H226 lung, 101%; with NCI-H322M lung, 106%; with HOP-62 NSCLC it was 101%; in the assay with NCI-H460 lung it was 104%; in the assay on HOP-92 NSCLC, 94%. The growth in the assay with NCI-H522 lung was 87.5%; in the assay on A549/ATCC NSCLC, 97.7%; in the assay with 786-0 renal, 107%; in the assay on COLO 205 colon, 107%.

As for `CCCCCC1CCCCN1C(=O)OCCCC` (stereo not given), the growth in the assay with NCI-H23 lung was 62%; in the assay with NCI-H226 lung, 87.5%; in the assay with NCI-H322M lung it was 103%; in the assay with HOP-62 NSCLC, 122%; with NCI-H460 lung, 99.9%; with HOP-92 NSCLC it was 113%. Moreover, the growth in the assay with NCI-H522 lung is 32%; in the assay on A549/ATCC NSCLC, 114%; with 786-0 renal it was 104%; in the assay on COLO 205 colon it was 111%.

In the case of `CC1(C)NCCC[C@]2(C)[C@H]3C=CC4=C5C[C@](C)(CO)CC[C@]5(C)CC[C@@]4(C)[C@]3(C)CC[C@@H]12`, the growth in the assay on NCI-H23 lung was -84.9% [100 µM] (active); in the assay on NCI-H226 lung it was -59.1% [100 µM] (active); in the assay on NCI-H322M lung, -99.7% [100 µM] (active); with HOP-62 NSCLC it was -74.5% [100 µM] (active); with NCI-H460 lung, -81.6% [100 µM] (active); in the assay with HOP-92 NSCLC, -76.4% [100 µM] (active). Also, the growth in the assay on NCI-H522 lung is -75.6% [100 µM] (active); in the assay on A549/ATCC NSCLC it was -66.5% [100 µM] (active); in the assay with 786-0 renal it was -72% [100 µM] (active); in the assay on COLO 205 colon, -55.9% [100 µM] (active).

For the compound `CCN(CC)c1ccc2cc(NC(=O)OCCNC(=O)CCNC(=O)[C@H](CC(C)C)NC(=O)C(C)(C)NC(=O)C(C)(C)NC(=O)[C@H](CC(C)C)NC(=O)CCNC(=O)C(C)(C)NC(=O)[C@H](CC(C)C)NC(=O)CCNC(=O)[C@@](C)(CC)NC(=O)[C@H](C)NC(=O)CCNC(=O)C(C)(C)NC(=O)[C@H](C)NC(=O)[C@@H]3CCCN3C(=O)[C@@](C)(CC)NC(=O)[C@H](Cc3ccccc3)NC(=O)C3CCCN3C(=O)C(C)(C)NC(=O)C3CCCN3C(=O)C(C)(C)NC(C)=O)c(=O)oc2c1` (stereo not given in full), the growth is -85.9% (active) with NCI-H23 lung; -65.9% (active) with NCI-H226 lung; -80.3% (active) in the assay on NCI-H322M lung; -86.7% (active) in the assay with HOP-62 NSCLC; -76.9% (active) in the assay with NCI-H460 lung; -95.8% (active) with HOP-92 NSCLC. Besides, the growth with NCI-H522 lung is -82.3% (active); in the assay on A549/ATCC NSCLC it was -76% (active); in the assay on 786-0 renal, -94.8% (active); in the assay on COLO 205 colon it was -81.1% (active).

For the compound `COCCCNc1nc(NC(=O)c2cc(Br)cc(C(F)(F)F)c2)cc(-c2cccnc2)n1`, the growth in the assay on NCI-H23 lung is 103%; in the assay on NCI-H226 lung it was 91.8%; in the assay with NCI-H322M lung, 99.9%; with HOP-62 NSCLC, 91.8%; in the assay on NCI-H460 lung, 85.7%; in the assay on HOP-92 NSCLC it was 57.9%. For the same compound, the growth in the assay on NCI-H522 lung was 83.6%; in the assay with A549/ATCC NSCLC it was 82%; in the assay with 786-0 renal it was 85.8%; in the assay with COLO 205 colon, 96.4%.

Take `CCCCC(CC)COC(=O)C[N+](C)(C)CCOC(c1ccccc1)c1ccccc1` (stereo not given): the growth with NCI-H23 lung is 42%; with NCI-H226 lung, 54.1%; in the assay on NCI-H322M lung, 88.7%; in the assay with HOP-62 NSCLC it was 60.6%; with NCI-H460 lung, 65.2%; with HOP-92 NSCLC, -12.2% (active). Also, the growth was -24.5% (active) with NCI-H522 lung, 88.3% in the assay on A549/ATCC NSCLC, 77.7% in the assay on 786-0 renal and -28% (active) with COLO 205 colon.

On to `CC(C)(C)c1cc(C(=O)Nc2cc3ccccc3cc2C(=O)NCCN)cc(C(C)(C)C)c1`, for which the growth in the assay on NCI-H23 lung is -52.4% (active); in the assay on NCI-H226 lung, -51.9% (active); in the assay with NCI-H322M lung it was -78.3% (active); in the assay on HOP-62 NSCLC, -80.8% (active); in the assay on NCI-H460 lung, -70.4% (active); in the assay with HOP-92 NSCLC it was -70.3% (active). The growth with NCI-H522 lung is -47.3% (active); with A549/ATCC NSCLC it was -60.7% (active); in the assay on 786-0 renal, -92% (active); in the assay with COLO 205 colon, -80.9% (active).

In the case of `COc1cc(C)cc2oc3oc(=O)c(-c4nc5ccccc5s4)cc3c(=O)c12`, the growth is 96.9% with NCI-H23 lung; 87.5% in the assay on NCI-H226 lung; 90% in the assay on NCI-H322M lung; 91.6% in the assay with HOP-62 NSCLC; 84.1% in the assay on NCI-H460 lung; 76.1% in the assay with HOP-92 NSCLC. The growth in the assay with NCI-H522 lung was 95.7%; in the assay with A549/ATCC NSCLC, 109%; in the assay on 786-0 renal, 105%; in the assay with COLO 205 colon, 110%.

Consider `Cc1ccc(-c2cc(-c3ccc(C)cc3)nc(N3CCN(CCNc4ccnc5cc(Cl)ccc45)CC3)n2)cc1`, for which the growth is 41.7% in the assay on NCI-H23 lung; 18% in the assay with NCI-H226 lung; 55.7% in the assay on NCI-H322M lung; 41.6% in the assay on HOP-62 NSCLC; 6.78% (active) in the assay on NCI-H460 lung; -12.7% (active) in the assay on HOP-92 NSCLC. The growth was 59.6% with NCI-H522 lung, 59.1% in the assay on A549/ATCC NSCLC, -38.8% (active) in the assay with 786-0 renal and 10.9% with COLO 205 colon.
